The results in this text go back to PubChem BioAssay (Tox21).

Results filed as inconclusive are left out. Calls of active or inactive are those of the source. Unless noted, calls follow the shape of the dose curve; as a rule, active = well fitted curve in the direction sought with a large enough effect in the repeat runs; inconclusive = weak or mixed curves; inactive = no such curve, though single readings can be large; an effect the other way counts as inactive or inconclusive.

Assay [1] in a line: qHTS assay to identify small molecule antagonists of the thyroid receptor (TR) signaling pathway - cell viability counter screen (AID 743064). Also: nearly all actives have a fitted effect of over 50% in size. Also: potency is read from the fitted curve at half-maximal effect. An outline of the steps:
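Rat GH3 pituitary tumor cells stably expressing two TR response elements driving luciferase were plated, rested 4 h, then dosed with library compounds and T3 (1 nM final). After 23.5 h at 37 °C, CellTiter-Fluor was added for 30 min and fluorescence recorded.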
On the technique in general: qHTS replaces the single test concentration by a dilution series.

A short description of assay [2]: qHTS assay to identify small molecule antagonists of the thyroid receptor (TR) signaling pathway (AID 743065). Also: nearly all actives have a fitted effect of over 55% in size. Also: potency is read from the fitted curve at half-maximal effect. An outline of the steps:
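Antagonism measured as loss of luciferase signal in GH3 cells stably carrying a TRE-luciferase reporter, co-treated with compound and T3 (1 nM final) for 23.5 h at 37 C. Viability was read in the same well by CellTiter-Fluor.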

Assay [3] is described as follows: qHTS assay to identify small molecule antagonists of the estrogen receptor alpha (ER-alpha) signaling pathway - cell viability counter screen (AID 743074; calls by dose curve;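 also: HEK293 cells carrying ER-alpha-UAS-bla reporter stimulated with 17beta-estradiol; nearly all actives have a fitted effect of over 45% in size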).
Assay [4] has as its target Estrogen receptor (Homo sapiens) (UniProt P03372). The assay is described as follows: qHTS assay to identify small molecule agonists of the estrogen receptor alpha (ER-alpha) signaling pathway (AID 743075; calls by dose curve;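 also: HEK293 GripTite cells with ER-alpha and UAS-driven beta-lactamase reporter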).
The target is the same in assay [5]. The assay is described as follows: qHTS assay to identify small molecule agonists of the estrogen receptor alpha (ER-alpha) signaling pathway using the BG1 cell line (AID 743079). Also: nearly all actives have a fitted effect of over 20% in size.
For assay [6], the target named is Aromatase (Homo sapiens) (UniProt P11511). The assay is described as follows: qHTS assay to identify aromatase inhibitors (AID 743083). Also: nearly all actives have a fitted effect of over 55% in size. Also: potency is read from the fitted curve at half-maximal effect.
Assay [7] is described as follows: qHTS assay to identify aromatase inhibitors - cell viability counter screen (AID 743084).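 Also: cells stimulated with testosterone during compound exposure; nearly all actives have a fitted effect of over 55% in size.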 Also: potency is read from the fitted curve at half-maximal effect.
The target of assay [8] is Aryl hydrocarbon receptor (Homo sapiens) (UniProt P35869). The assay can be described thus: qHTS assay to identify small molecule that activate the aryl hydrocarbon receptor (AhR) signaling pathway (AID 743085). Also: nearly all actives have a fitted effect of over 15% in size. Also: potency is read from the fitted curve at half-maximal effect.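 As to activation: HG2L7.5c1 human HepG2 liver cells with stably integrated DRE-driven firefly reporter; series mostly up to about 70 µM.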 An outline of the steps:
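Compounds were tested in HepG2 hepatocellular carcinoma cells harbouring a stably integrated luciferase gene under control of 20 DREs. Increased reporter signal after 24 h treatment at 37C was taken as AhR activation.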

Assay [9] in a line: qHTS assay to identify small molecule that activate the aryl hydrocarbon receptor (AhR) signaling pathway - cell viability counter screen (AID 743086). Also: nearly all actives have a fitted effect of over 45% in size. Also: potency is read from the fitted curve at half-maximal effect. An outline of the steps: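 Cytotoxicity counter screen: CellTiter-Fluor signal (30 min, 37 C) in 4000 HepG2 cells/well carrying the DRE-luciferase reporter, following 24 h compound exposure at 37 C.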
The target of assay [10] is Peroxisome proliferator-activated receptor gamma (Homo sapiens) (UniProt P37231). The assay can be described thus: qHTS assay to identify small molecule agonists of the peroxisome proliferator-activated receptor gamma (PPARg) signaling pathway (AID 743094; active = well fitted activation curve with a large enough effect in the signal ratio in the repeat runs, not every such curve was filed as active; the % refers to the signal ratio). In outline:
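HEK293H PPARg-bla cells, 5 h settle at 37C/5% CO2; compound (DMSO) 17 h, 37C; B/G FRET substrate 1 h RT; fluorescence intensity read-out. qHTS format.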

For assay [11] the target is unchanged. The assay is described as follows: qHTS assay to identify small molecule antagonists of the peroxisome proliferator-activated receptor gamma (PPARg) signaling pathway (AID 743191; calls by dose curve; also: series mostly up to about 63 µM; nearly all actives have a fitted effect of over 30% in size). An outline of the steps: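 Beta-lactamase reporter under UAS control in HEK293H PPARg-bla cells; compound treatment 17 h at 37C. Read-out: fluorescence intensity after 1 h room-temperature incubation with LiveBLAzer B/G FRET substrate.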

A short description of assay [12]: qHTS assay to identify small molecule antagonists of the peroxisome proliferator-activated receptor gamma (PPARg) signaling pathway - cell viability counter screen (AID 743194). Also: nearly all actives have a fitted effect of over 55% in size. In outline: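 Viability was measured as CellTiter-Glo luminescence in GeneBLAzer PPARg UAS-bla HEK293H cells. These cells had been exposed 17 h at 37 C to compounds together with rosiglitazone at 50 nM final, with the beta-lactamase readout taken in the same wells.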

Assay [13] can be described thus: qHTS assay for small molecule agonists of the antioxidant response element (ARE) signaling pathway (AID 743202; active = well fitted activation curve with a large enough effect in the signal ratio in the repeat runs, not every such curve was filed as active; the % refers to the signal ratio). In outline: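 After 16 hours of compound treatment at 37 C, HepG2 cells with a stably integrated ARE-driven beta-lactamase reporter were loaded 2 hours at room temperature with LiveBLAzer B/G FRET substrate and fluorescence intensity measured.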
The nature of assay [14]: qHTS assay for small molecule agonists of the antioxidant response element (ARE) signaling pathway - cell viability counter screen (AID 743203; calls by dose curve; also: nearly all actives have a fitted effect of over 55% in size). An outline of the steps: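 Luminescence read-out (CellTiter-Glo, 30 min at room temperature) measured cell viability in the same wells as the ARE beta-lactamase reporter. HepG2 ARE-bla cells were treated with compounds for 16 hrs at 37C/5% CO2.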

A short description of assay [15]: qHTS assay for small molecule activators of the heat shock response signaling pathway - cell viability counter screen (AID 743209). Also: nearly all actives have a fitted effect of over 50% in size. An outline of the steps:
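HSE-bla HeLa; 1500 cells/well; overnight 37 C, 5% CO2; compound 5 h 37 C; LiveBLAzer B/G substrate 2.5 h RT; CellTiter-Glo 30 min RT; luminescence.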

Assay [16] in a line: qHTS assay for small molecule activators of the heat shock response signaling pathway (AID 743210; active = well fitted activation curve with a large enough effect in the signal ratio in the repeat runs, with a control signal flat, not every such curve was filed as active; the % refers to the signal ratio; also: series mostly up to about 63 µM). In outline:
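Compound exposure lasted 5 h at 37 C in HeLa cells carrying a heat-shock-element-driven beta-lactamase reporter. Read-out: fluorescence intensity after 2.5 h room-temperature loading with LiveBLAzer B/G FRET substrate.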

The subject of assay [17] is thyroid hormone receptor (rat, GH3 cells). The assay can be described thus: qHTS assay to identify small molecule agonists of the thyroid receptor (TR) signaling pathway (AID 743066; calls by dose curve; also: potency is read from the fitted curve at half-maximal effect).
The nature of assay [18]: qHTS assay to identify small molecule antagonists of the estrogen receptor alpha (ER-alpha) signaling pathway using the BG1 cell line - cell viability counter screen (AID 743081).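 Also: compound given together with 17beta-estradiol as the ER stimulus; series mostly up to about 70 µM; nearly all actives have a fitted effect of over 45% in size.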
Assay [19] addresses Estrogen receptor (Homo sapiens) (UniProt P03372). The assay can be described thus: qHTS assay to identify small molecule antagonists of the estrogen receptor alpha (ER-alpha) signaling pathway (AID 743069; active = well fitted curve in the direction sought with a large enough effect in the signal ratio in the repeat runs, not every such curve was filed as active; the % refers to the signal ratio). In outline: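 Antagonist mode: compounds in DMSO were co-added with 17beta-estradiol to ER-alpha-bla HEK293 cells (2% charcoal-stripped serum) and left 18 h at 37C. Reporter inhibition was measured as FRET fluorescence after 2 h LiveBLAzer substrate at room temperature.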

Assay [20] is described as follows: qHTS assay to identify small molecule antagonists of the estrogen receptor alpha (ER-alpha) signaling pathway using the BG1 cell line (AID 743080; calls by dose curve;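 also: BG1 cells stimulated with 17beta-estradiol alongside compound; series mostly up to about 70 µM; nearly all actives have a fitted effect of over 25% in size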). An outline of the steps:
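BG1Luc4E2, endogenous ER-alpha, 4xERE-luc; 5 d charcoal-stripped FBS, phenol red free; 24 h plating; cpd + 17beta-estradiol 21.5 h, 37 C/5% CO2; CellTiter-Fluor viability 30 min, then ONE-Glo luciferase 30 min RT.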

Chain of Peroxisome proliferator-activated receptor gamma (Homo sapiens) (P37231 whole entry, looked up): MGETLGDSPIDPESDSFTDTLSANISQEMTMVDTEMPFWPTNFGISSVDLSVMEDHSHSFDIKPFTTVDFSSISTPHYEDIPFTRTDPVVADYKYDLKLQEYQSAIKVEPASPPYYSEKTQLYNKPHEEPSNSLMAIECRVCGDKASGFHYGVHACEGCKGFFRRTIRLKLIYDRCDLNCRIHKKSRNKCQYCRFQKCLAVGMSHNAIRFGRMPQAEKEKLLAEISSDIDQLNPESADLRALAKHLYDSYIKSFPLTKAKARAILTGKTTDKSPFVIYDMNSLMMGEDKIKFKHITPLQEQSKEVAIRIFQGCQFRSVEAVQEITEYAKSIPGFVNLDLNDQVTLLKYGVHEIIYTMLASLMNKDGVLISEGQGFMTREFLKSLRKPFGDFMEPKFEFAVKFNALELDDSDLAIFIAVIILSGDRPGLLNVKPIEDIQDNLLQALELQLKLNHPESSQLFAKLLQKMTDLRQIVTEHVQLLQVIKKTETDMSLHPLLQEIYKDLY
Chain of Aryl hydrocarbon receptor (Homo sapiens) (P35869 whole entry, looked up): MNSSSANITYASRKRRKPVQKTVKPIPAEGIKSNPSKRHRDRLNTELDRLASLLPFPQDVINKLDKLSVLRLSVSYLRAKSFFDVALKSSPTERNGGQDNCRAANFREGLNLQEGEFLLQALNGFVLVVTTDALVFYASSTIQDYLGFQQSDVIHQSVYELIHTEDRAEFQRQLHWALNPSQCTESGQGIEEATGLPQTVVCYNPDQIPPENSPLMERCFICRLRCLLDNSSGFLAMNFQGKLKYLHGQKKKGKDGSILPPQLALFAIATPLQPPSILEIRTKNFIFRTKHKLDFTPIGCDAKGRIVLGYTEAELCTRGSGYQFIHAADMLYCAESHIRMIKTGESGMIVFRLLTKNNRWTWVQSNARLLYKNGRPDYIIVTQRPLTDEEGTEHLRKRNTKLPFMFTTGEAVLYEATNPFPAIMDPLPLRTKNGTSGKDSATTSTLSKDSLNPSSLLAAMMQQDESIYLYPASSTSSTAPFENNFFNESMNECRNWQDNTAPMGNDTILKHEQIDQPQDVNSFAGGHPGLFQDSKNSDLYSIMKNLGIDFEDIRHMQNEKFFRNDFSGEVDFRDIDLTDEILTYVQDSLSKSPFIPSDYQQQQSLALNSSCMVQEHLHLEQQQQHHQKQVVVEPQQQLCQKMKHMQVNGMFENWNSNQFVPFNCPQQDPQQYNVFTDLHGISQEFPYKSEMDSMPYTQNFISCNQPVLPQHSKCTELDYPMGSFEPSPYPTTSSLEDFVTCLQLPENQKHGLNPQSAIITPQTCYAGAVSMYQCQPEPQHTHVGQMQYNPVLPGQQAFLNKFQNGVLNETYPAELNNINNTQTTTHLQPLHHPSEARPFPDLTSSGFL
Chain of Estrogen receptor (Homo sapiens) (P03372 whole entry, looked up): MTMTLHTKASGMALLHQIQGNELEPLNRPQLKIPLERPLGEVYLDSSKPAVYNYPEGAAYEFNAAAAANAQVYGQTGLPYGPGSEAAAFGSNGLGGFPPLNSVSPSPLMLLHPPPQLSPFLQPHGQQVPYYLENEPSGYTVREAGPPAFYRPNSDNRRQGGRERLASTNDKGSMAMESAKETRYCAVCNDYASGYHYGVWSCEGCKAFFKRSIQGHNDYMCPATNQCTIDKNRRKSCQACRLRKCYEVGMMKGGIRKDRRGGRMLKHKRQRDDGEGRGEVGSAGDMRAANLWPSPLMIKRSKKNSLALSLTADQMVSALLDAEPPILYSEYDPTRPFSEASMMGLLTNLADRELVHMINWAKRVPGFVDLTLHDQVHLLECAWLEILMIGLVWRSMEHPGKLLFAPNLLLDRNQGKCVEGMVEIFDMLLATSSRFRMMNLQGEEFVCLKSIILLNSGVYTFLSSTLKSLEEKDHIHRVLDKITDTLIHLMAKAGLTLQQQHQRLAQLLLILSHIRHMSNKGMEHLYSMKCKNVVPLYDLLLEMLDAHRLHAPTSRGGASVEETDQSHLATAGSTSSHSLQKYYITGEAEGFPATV
Chain of Aromatase (Homo sapiens) (P11511 whole entry, looked up): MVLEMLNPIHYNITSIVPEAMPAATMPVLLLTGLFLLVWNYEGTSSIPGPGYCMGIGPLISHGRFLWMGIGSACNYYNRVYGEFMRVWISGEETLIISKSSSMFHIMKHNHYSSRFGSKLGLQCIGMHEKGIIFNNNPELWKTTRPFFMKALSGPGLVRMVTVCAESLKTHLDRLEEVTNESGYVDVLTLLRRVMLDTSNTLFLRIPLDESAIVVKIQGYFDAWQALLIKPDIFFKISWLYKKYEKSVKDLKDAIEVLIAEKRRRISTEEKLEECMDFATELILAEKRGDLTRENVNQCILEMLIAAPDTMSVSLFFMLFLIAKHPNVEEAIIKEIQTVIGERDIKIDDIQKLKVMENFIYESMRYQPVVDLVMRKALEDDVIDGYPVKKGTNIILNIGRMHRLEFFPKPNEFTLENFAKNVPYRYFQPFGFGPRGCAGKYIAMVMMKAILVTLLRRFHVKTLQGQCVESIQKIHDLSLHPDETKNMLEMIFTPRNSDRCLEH

With `COC(=O)C1=C(C)NC(C)=C(C(=O)OCC(C)=O)C1c1ccccc1[N+](=O)[O-]` (configuration not stated), the Potency in assay [1] is 8.41 µM (active); in [2] it was 7.5 µM (active); in assay [6], 26.6 µM (active); in assay [7], 26.6 µM (active); in assay [8], 8.41 µM (active); in [9], 29.8 µM (active). Also, the call in assay [3], in [10], in assay [11], in assay [14], in assay [15] and in assay [16] was inactive. Besides, the Potency entry in assay [4], in [5], in assay [12] and in assay [13] was “inactive” each time.
As to `N[C@@H](CS)C(=O)O`, the Potency result in assay [1], in [2], in assay [17], in [6], in assay [7] and in assay [8] was “inactive” each time. Besides, the Potency entry in [9], in [12] and in assay [13] was “inactive” throughout. The result in assay [3], in assay [18], in assay [10], in assay [14], in [15] and in assay [16] was inactive.
With `COC(C(=O)O)c1ccccc1` (configuration not stated), the Potency result in assay [1], in assay [2], in [17], in assay [6], in assay [7] and in assay [8] was “inactive” in each case. Also, the Potency result in assay [9], in [12] and in [13] was “inactive” in each case. Besides, the molecule was classed as inactive in [18], in assay [11], in assay [14], in assay [15] and in assay [16].
`CCCCCCCCC=O`: the Potency entry in [1], in assay [2], in [17], in [5], in [9] and in assay [13] was “inactive” throughout. Further, the molecule was classed as inactive in [3], in assay [18], in assay [14], in assay [15] and in [16].
With `OCCCCCCO`, the Potency result in assay [1], in [2], in assay [17], in [6], in assay [7] and in assay [8] was “inactive” in each case. Also, the Potency entry in assay [9], in assay [12] and in assay [13] was “inactive” throughout. For the same molecule, the result in [3], in assay [18], in assay [10], in [11], in [14] and in assay [15] was inactive. Besides, the outcome in assay [16] was inactive.
Consider `CCN1CCCC1CNC(=O)c1cc(S(N)(=O)=O)ccc1OC` (configuration not stated), for which the Potency result in [1], in [2], in [17], in [6], in [7] and in [9] was “inactive” throughout. The Potency result in [12] and in assay [13] was “inactive” each time. For the same molecule, the outcome in [3], in [18], in [10], in [11], in assay [14] and in assay [15] was inactive. In addition, the result in assay [16] was inactive.
Consider `CN(C)N=Nc1ccccc1`, for which the Potency result in [1], in assay [2], in assay [17], in assay [9], in [12] and in assay [13] was “inactive” each time. In addition, the result in assay [3], in [18], in [14], in [15] and in assay [16] was inactive.
In the case of `C=C[Si](OC)(OC)OC`, the Potency entry in [1], in assay [17], in assay [19], in [4], in assay [5] and in assay [20] was “inactive” each time. The Potency result in assay [6], in assay [7], in assay [8], in assay [9], in assay [12] and in assay [13] was “inactive” throughout. For the same molecule, the outcome in assay [3], in assay [18], in [10], in [11], in assay [14] and in assay [15] was inactive. In addition, the molecule was classed as inactive in assay [16].
On to `CC(CCO)CCCC(C)(C)O` (configuration not stated), for which the Potency result in assay [1], in assay [2], in [6], in assay [7], in [8] and in assay [9] was “inactive” throughout. Besides, the Potency result in [12] is “inactive”. For the same molecule, the Potency in assay [17] is 27.3 µM (active). In addition, the result in assay [3], in assay [18], in [10], in assay [11], in assay [14] and in [15] was inactive. Besides, the result in assay [16] was inactive.
